A selection: hits, their analogues and other compounds. The true share with any hit is near 0.65%.
Yp Topo-I inh: blocks Yersinia pestis topoisomerase I activity; Y. pestis Topo-I cleavage product accumulation, plate reader; 0.064% of 360,000 active; activity, % at 10 µM; in the data active = activity above about 50%, passing the limit was not always enough
TcdB inh: inhibitors of Clostridioides difficile toxin B glycohydrolase; TcdB glycohydrolase enzymatic assay, plate reader; inhibition, % at 9.99 µM; 0.24% of 350,000 active; AID 652162; in the data active = inhibition above about 10%
PrP UTR inh: suppresses PrP 5' UTR mRNA reporter expression; cell-based PrP 5' UTR mRNA reporter, plate reader; inhibition, % (concentration not given with the values); 0.35% of 340,000 active; AID 488862; in the data active = inhibition above about 52%; also: 0 = median of the neutral control wells
Vc quorum ag: induces V. cholerae light production without autoinducers; V. cholerae BH1578 lux reporter, luminescence, 6 h; activation, % at 18.7 µM; 0.16% of 350,000 active; AID 588436; in the data active = activation mostly above about 9.7%, no sharp cut-off
Mtb UGM inh: inhibitors of M. tuberculosis UDP-galactopyranose mutase | P9WIQ1 | purified UGM, fluorescence polarization probe displacement | inhibition, % at 10 µM | 0.06% of 320,000 active; in the data active = inhibition above about 10%, passing the limit was not always enough
Target sequence (P9WIQ1 whole entry, looked up): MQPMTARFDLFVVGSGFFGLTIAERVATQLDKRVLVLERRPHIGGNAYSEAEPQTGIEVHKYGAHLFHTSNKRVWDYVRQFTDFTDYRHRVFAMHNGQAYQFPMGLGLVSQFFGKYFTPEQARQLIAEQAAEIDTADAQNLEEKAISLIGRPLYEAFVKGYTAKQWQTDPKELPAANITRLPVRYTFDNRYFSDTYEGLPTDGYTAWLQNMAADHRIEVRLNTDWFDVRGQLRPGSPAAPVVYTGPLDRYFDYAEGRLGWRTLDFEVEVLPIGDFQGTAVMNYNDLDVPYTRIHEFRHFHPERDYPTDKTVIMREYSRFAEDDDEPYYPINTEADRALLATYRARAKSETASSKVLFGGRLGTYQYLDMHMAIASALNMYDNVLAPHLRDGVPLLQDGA
PrP UTR cherry: prion 5' UTR mRNA inhibition, cherry-pick retest | 48% of 1,100 active | cell-based prion protein 5' UTR reporter, plate reader | inhibition, % at 2.5 µM | shares compounds with PrP UTR inh; in the data active = inhibition above about 54%
* = called active by the depositor; i = inactive; · = not tested or not shown.

SMILES	Yp Topo-I inh	TcdB inh	PrP UTR inh	Vc quorum ag	Mtb UGM inh	PrP UTR cherry
COc1ccc(CNC(=O)C2CCN(S(=O)(=O)c3c(C)n[nH]c3C)CC2)cc1	-4.7	·	-18.4	0.5	0.0	·
C[C@@H]1CN([C@H](C)CO)C(=O)Cc2cc(NC(=O)NC3CCCCC3)ccc2O[C@@H]1CN(C)C(=O)Nc1ccc2c(c1)OCO2	·	-0.5	·	·	·	·
CN(C)C(=O)C[C@H]1CC[C@H](NC(=O)c2ccc(F)cc2)[C@H](CO)O1	·	-0.2	·	·	·	·
COc1cc(CN2CC3(CCN(S(=O)(=O)c4cn(C)cn4)CC3)c3c(n(C)c4cc(OC)ccc34)[C@H]2CO)cc(OC)c1	·	-0.4	·	·	·	·
C=CCn1c(SCc2c(C)noc2C)nc2ccccc2c1=O	11.4	·	66.7*	-0.2	-1.2	82.4*
Clc1ccccc1N=Nc1ccccn1	-5.9	-0.3	68.1*	-1.1	·	-22.5
COc1ccc(Cl)cc1NC(=O)CCn1cnc2ccccc2c1=O	2.8	·	70.5*	i	0.9	-10.3
C[C@@H]1CN([C@@H](C)CO)S(=O)(=O)c2ccc(C#Cc3ccncc3)cc2O[C@@H]1CN(C)C(=O)C1CC1	·	4.3	·	·	·	·
Cc1nn(-c2ccccc2)c2c1CC(=O)Nc1ccccc1-2	0.5	1.3	64.4*	i	·	80.0*
Nc1n[nH]c(N)c1N=Nc1ccccc1F	-4.8	-0.9	1.3	-0.8	-2.6	·
O=C(Nc1ccccc1SC(=O)c1ccccc1)c1ccccc1	15.5	1.6	·	i	·	·
COc1cc(SC)ccc1C(=O)Nc1ccc(C)cc1	17.8	3.1	-67.3	-0.2	-1.3	·
COC(=O)c1cc(NC(=O)c2nccnc2C(=O)O)cc(C(=O)OC)c1	-2.7	0.2	60.4*	-0.2	7.7	-29.4
CN(C(=O)OC(C)(C)C)c1ccc(-c2nc3ccccc3s2)cc1	35.4	-1.8	89.7*	-11.1	-0.1	88.3*
O=C(NCc1ccccc1Cl)c1ccc[nH]1	1.7	1.8	76.6*	-0.6	1.1	23.1
O=C(Nc1ccc(-c2csnn2)cc1)C1CC1	-7.0	0.1	-36.7	-0.7	-1.4	·
CCCCCCN1C=CC(=C2C(=O)c3ccccc3C2=O)C=C1	-6.2	1.3	72.0*	-0.9	0.8	71.6*
Cn1c(=N)n(CC(=O)c2ccccc2)c2ccccc21	4.4	1.3	·	-0.6	0.8	·
COc1ccccc1NC(=O)CN1CCN(c2ccccc2OC)CC1	-6.6	0.7	0.3	i	-1.3	·
C[C@@H]1CN([C@H](C)CO)C(=O)Cc2cc(NC(=O)CCN3CCOCC3)ccc2O[C@@H]1CN(C)C(=O)Nc1ccc2c(c1)OCO2	·	-1.1	·	·	·	·
Cn1c(=N)n(CC(=O)c2ccc(Cl)c(Cl)c2)c2ccccc21	2.1	0.7	60.8*	i	0.8	12.3
CCOC(=O)C(C)Oc1cccc2c(=O)n(CC(=O)NCc3ccccc3)ccc12 (stereo not given)	-11.0	0.8	75.4*	-0.2	1.0	88.0*
O=C(Cc1ccc(Cl)cc1)Nc1ccc(C(=O)N2CCOCC2)cc1	-4.6	2.6	62.6*	-0.5	-0.6	-12.1
CCCCN1C(C)=CC(=C2C(=O)c3ccccc3C2=O)C=C1C	17.2	1.6	8.7	-0.6	0.3	·
O=C(COC(=O)/C=C/c1ccco1)NCc1ccccc1	-0.3	0.6	-28.5	1.0	2.7	·
SMILES	Yp Topo-I inh	TcdB inh	PrP UTR inh	Vc quorum ag	Mtb UGM inh	PrP UTR cherry
COc1ccc(-c2cc3nc(C)n(N)c(=O)c3s2)cc1	-2.8	0.9	90.6*	i	-0.4	92.5*
Cc1ccc(-n2cccn2)c(CN2CCCC(CNC(=O)c3ccc(F)cc3)C2)c1 (stereo not given)	-11.4	0.7	80.0*	-4.5	-2.1	1.2
O=C(O)C[C@H]1CC[C@H](NC(=O)CCN2CCCCC2)[C@@H](CO)O1	·	0.6	·	·	·	·
Cc1ccc(C(c2nnnn2CC2CCCO2)N2CCN(Cc3ccccc3)CC2)cc1 (stereo not given)	29.3	0.9	67.0*	i	0.3	2.3
COC(=O)Cc1[nH]n(-c2nc3ccccc3s2)c(=O)c1C(C)=Nc1ccc(Cl)cc1	14.9	1.4	90.6*	i	0.7	87.5*
COc1ccc(-c2nc(-c3ccccn3)no2)cc1	3.7	1.9	91.5*	-1.4	0.2	90.9*
